SARS PLP yeast = SARS-CoV PLP inhibition in yeast. S. cerevisiae expressing SARS-CoV PLpro, growth rescue. Potency, µM (titrated, usually from 32.9 µM), for inactives: at the highest dose activity, positive = growth rescue, actives largely listed as activators. 330,000 compounds, 0.19% hits. AID 485353; calls by dose curve; further: 0% is about no effect; nearly all actives have a fitted effect of over 55% in size
AmpC no deterg = inhibitors of E. coli AmpC beta-lactamase without detergent | AmpC nitrocefin hydrolysis, absorbance 480 nm, 0.0001% Triton | P00811 | 330,000 compounds, 0.52% hits | Potency, µM (series often up to 57.1 µM), for the others: at the highest dose activity change, negative = inhibition, usual class: inhibitors;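 further: plate controls were no compound for no effect and no enzyme for full effect; nearly all actives have a fitted effect of over 20% in size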
Target sequence (P00811 whole entry, looked up): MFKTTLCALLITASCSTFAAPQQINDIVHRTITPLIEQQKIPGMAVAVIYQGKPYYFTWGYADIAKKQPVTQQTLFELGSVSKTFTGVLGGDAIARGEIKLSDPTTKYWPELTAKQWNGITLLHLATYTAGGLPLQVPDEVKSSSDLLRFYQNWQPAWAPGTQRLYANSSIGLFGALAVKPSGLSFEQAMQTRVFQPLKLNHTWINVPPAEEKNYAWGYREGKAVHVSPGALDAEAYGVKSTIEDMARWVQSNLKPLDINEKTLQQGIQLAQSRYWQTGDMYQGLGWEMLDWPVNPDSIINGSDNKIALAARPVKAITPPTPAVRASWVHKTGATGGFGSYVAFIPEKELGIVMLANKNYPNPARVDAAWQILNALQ
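AmpC (5.3 nM in the dispensed reagent) in 20 mM phosphate pH 7.0 with 0.01% (detergent screen) or 0.0001% Triton X-100 was preincubated with compounds for 15 min at room temperature. Nitrocefin was then added from an 800 uM solution, and hydrolysis was followed at 480 nm.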
Pf growth 48h = P. falciparum growth inhibition at 48 hours (one generation); P. falciparum luciferase growth in erythrocytes, 48 h; Potency, µM (top dose mostly 28.7 µM), for the others: at the top dose activity change, negative = inhibition, actives largely listed as inhibitors; 310,000 compounds, 5.9% hits; AID 504832; further: on the % scale 0 is the no-effect control and ±100 the full control effect
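Erythrocytes infected with P. falciparum carrying an integrated firefly luciferase reporter (2% hematocrit, 0.1% parasitemia final) were exposed to compounds in RPMI 1640 with 0.5% Albumax at 37 C, 5% CO2. Growth inhibition was scored as reduced luminescence.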
AmpC detergent = blocks E. coli AmpC beta-lactamase in detergent assay | P00811 | AmpC hydrolysis of nitrocefin, absorbance 480 nm, 0.01% Triton | Potency, µM (top dose mostly 114 µM), for the others: at the top dose activity change, negative = inhibition, usual class: inhibitors | 370,000 compounds, 0.041% hits;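 further: 0% = no-compound wells and -100% = no-enzyme wells; nearly all actives have a fitted effect of over 25% in size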
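20 mM phosphate pH 7.0 + 0.01% (detergent screen) or 0.0001% Triton X-100; 5.3 nM AmpC reagent; cpd preinc 15 min RT; nitrocefin (800 uM stock) to start; A480 q20 s × 4 min; Activity was normalised to no-enzyme and no-compound control wells.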
Sm TGR block = S. mansoni TGR enzyme inhibition; Q962Y6; purified TGR, DTNB reduction, TNB absorbance 405 nm; Potency, µM (titrated, usually from 114 µM), for the others: top-dose activity change, negative = inhibition, usual class: inhibitors; 360,000 compounds, 3% hits; AID 485364; further: on the % scale 0 is the no-effect control and ±100 the full control effect; nearly all actives have a fitted effect of over 60% in size
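Kinetic colorimetric format: TGR-catalysed, NADPH-driven DTNB reduction monitored via TNB absorbance. Enzyme dispensed at 20 nM; compound exposure 15 min at room temperature before reaction start.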
Pf growth 96h = P. falciparum growth inhibition at 96 hour, primary screen for plastid delayed-death inhibitors | P. falciparum luciferase reporter growth, 96 h | Potency, µM (series often up to 28.7 µM), for inactives: at the top dose activity change, negative = inhibition, usual class: inhibitors | 320,000 compounds, 6.9% hits | AID 504834; further: on the % scale 0 is the no-effect control and ±100 the full control effect
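P. falciparum expressing integrated firefly luciferase, in erythrocytes at 2% hematocrit, 0.05% parasitemia, incubated with compounds 96 h at 37 C, 5% CO2. Growth inhibition read as loss of luminescence; two-generation exposure targets delayed-death apicoplast inhibitors.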
* = called active by the depositor; [ ] = dose if it differs, or a comment. An excerpt weighted towards active compounds, which were near 12% of everything screened. Unless noted, the call rests on the fitted dose curve; in most records, active means well fitted curve in the direction sought with a large enough effect; inconclusive means small, poorly fitted or top-dose-only effect, or another doubt; inactive means no such curve, though single readings can be large; an effect the other way counts as inactive or inconclusive. Potency means the concentration at half of the fitted maximal effect.

Results for CNC(=S)N(CCc1c(C)[nH]c2ccc(Cl)cc12)Cc1cccnc1 ?
SARS PLP yeast: -1%; AmpC no deterg: 61%; Pf growth 48h: inconclusive; AmpC detergent: 0%; Sm TGR block: -10%; Pf growth 96h: inconclusive

How did COc1ccc(CNC[C@@H](CCCCN(C)Cc2ccc(OC)cc2)N2C[C@H](c3ccccc3)N(CCc3ccc(Cl)c(Cl)c3)C(=O)C2=O)cc1 do in these assays?
SARS PLP yeast: 1%; AmpC no deterg: 149%; Pf growth 48h: 1.7µM*; AmpC detergent: 6%; Sm TGR block: -21%; Pf growth 96h: 2.3µM*

How did COc1ccc(C(=O)c2cnc3ccc(C)cc3c2S(=O)(=O)c2ccccc2)cc1 do in these assays?
AmpC detergent: 2%; Sm TGR block: -3%

How did O=C(COC(=O)c1cccnc1)Nc1cccc(Cl)c1 do in these assays?
SARS PLP yeast: -22%; AmpC no deterg: -17%; Pf growth 48h: -16%; AmpC detergent: inconclusive; Sm TGR block: -7%; Pf growth 96h: 4.7µM*

What do the screens show for `Cc1ccc(-c2nnc(Nc3cccc(O)c3)c3ccccc23)cc1S(=O)(=O)NCC1CCCO1` (stereo not drawn)?
AmpC detergent: 2%; Sm TGR block: -2%

How did O=C1CCC(=O)N1CN(C(=O)c1ccco1)c1ccc(Cl)c(Cl)c1 do in these assays?
SARS PLP yeast: 3%; AmpC no deterg: 0%; Pf growth 48h: 23%; AmpC detergent: 5%; Sm TGR block: 11%; Pf growth 96h: 10µM*

What do the screens show for `COc1ccc(-c2cc3nccc(-c4cc(Cl)c(C)cc4O)n3n2)cc1`?
AmpC detergent: -2%; Sm TGR block: -6%

How did O=C(CSc1nnc(-c2cnccn2)n1Cc1ccco1)c1ccccc1 do in these assays?
SARS PLP yeast: 0%; AmpC no deterg: -10%; Pf growth 48h: 3%; AmpC detergent: -19%; Sm TGR block: 35µM*; Pf growth 96h: 10%

How did CCOC(=O)C1(CCOc2ccccc2)CCN(Cc2ccc(O)c(OC)c2)CC1 do in these assays?
SARS PLP yeast: 5%; AmpC no deterg: 40%; Pf growth 48h: 12µM*; AmpC detergent: -7%; Sm TGR block: inconclusive; Pf growth 96h: -24%

How did CCOc1ccc(NC(=O)CS(=O)(=O)c2cn(CC)c3ccccc23)cc1 do in these assays?
SARS PLP yeast: -6%; AmpC no deterg: inconclusive; Pf growth 48h: inconclusive; AmpC detergent: inconclusive; Sm TGR block: 5%; Pf growth 96h: inconclusive

Results for O=C(Nc1ccc(Cl)cc1)c1ccco1 ?
SARS PLP yeast: -6%; AmpC no deterg: -9%; Pf growth 48h: 131%; AmpC detergent: -2%; Sm TGR block: 2%; Pf growth 96h: 5.2µM*

What do the screens show for `Cc1ccc(CNC(=O)CCC2CCCN(Cc3cccc4cccnc34)C2)o1` (stereo not drawn)?
SARS PLP yeast: 0%; AmpC no deterg: 14%; Pf growth 48h: 22%; AmpC detergent: -3%; Sm TGR block: inconclusive; Pf growth 96h: inconclusive

How did CCOC(=O)c1ccc(NC(=O)C(C)NS(=O)(=O)c2ccc(OC)cc2)cc1 (stereo not drawn) do in these assays?
SARS PLP yeast: 1%; AmpC no deterg: -6%; Pf growth 48h: inconclusive; AmpC detergent: -4%; Sm TGR block: -10%; Pf growth 96h: 3%

How did Cc1ccc(Nc2cc(C)nn2-c2nc(C)cc(C)n2)cc1 do in these assays?
SARS PLP yeast: -23%; AmpC no deterg: 128%; Pf growth 48h: 3.7µM*; AmpC detergent: 1%; Sm TGR block: 11%

What do the screens show for `CC(C)N(C(=O)Cn1cc(SCC(N)=O)c2ccccc21)C(C)C`?
SARS PLP yeast: 1%; AmpC no deterg: -4%; Pf growth 48h: -12%; AmpC detergent: 4%; Sm TGR block: 9%; Pf growth 96h: inconclusive

Results for CCN(CC)S(=O)(=O)c1ccc(C(=O)N2CCN(CCN3C(=O)c4cccc5cccc(c45)C3=O)CC2)cc1 ?
SARS PLP yeast: 0%; AmpC no deterg: -8%; Pf growth 48h: inconclusive; AmpC detergent: -5%; Sm TGR block: -2%; Pf growth 96h: 2.9µM*

Results for CCOC(=O)c1sc(S(C)=O)c2c1CCc1conc1-2 (stereo not drawn) ?
SARS PLP yeast: -1%; AmpC no deterg: -10%; Pf growth 48h: inconclusive; AmpC detergent: -2%; Sm TGR block: 1µM*; Pf growth 96h: inconclusive

What do the screens show for `CCOCCCNC(=O)c1ccc(OC)c(OC2CCN(C(C)C)CC2)c1`?
SARS PLP yeast: 4%; AmpC no deterg: -12%; Pf growth 48h: 13%; AmpC detergent: inconclusive; Sm TGR block: 3%; Pf growth 96h: 15µM*

Results for CCOC(=O)/C(C#N)=C/C1=C(N2CCCC2)CC(C)(C)OC1 ?
SARS PLP yeast: 4%; AmpC no deterg: 5%; AmpC detergent: -8%; Sm TGR block: -15%; Pf growth 96h: -28%

Results for CCOC(=O)C1=C(C)NC(C)=C(C(=O)OCC)C1C(=O)OCC(=O)N(C)Cc1ccccc1 ?
SARS PLP yeast: -8%; AmpC no deterg: 103%

What do the screens show for `Cc1ccc(-c2nnc(N3CCC(C)CC3)c3ccccc23)cc1`?
SARS PLP yeast: -1%; AmpC no deterg: -44%; Pf growth 48h: inconclusive; AmpC detergent: -7%; Sm TGR block: 4%; Pf growth 96h: inconclusive

How did Cc1ccc(C(=O)Nc2cccc(S(=O)(=O)N3CCCCC3)c2)cc1[N+](=O)[O-] do in these assays?
SARS PLP yeast: 0%; AmpC no deterg: -28%; Pf growth 48h: 4.7µM*; AmpC detergent: 1%; Sm TGR block: 0%; Pf growth 96h: 8.3µM*

How did COc1ccc(-c2cc(C(=O)Nc3cccnc3)c3ccccc3n2)cc1OC do in these assays?
SARS PLP yeast: 1%; AmpC no deterg: 98%; Pf growth 48h: inconclusive; AmpC detergent: -1%; Sm TGR block: 0%; Pf growth 96h: 46%

How did Cc1ccc(C)c(S(=O)(=O)N2CCN(C(=O)c3ccncc3)CC2)c1 do in these assays?
SARS PLP yeast: 2%; AmpC no deterg: -2%; Pf growth 48h: inconclusive; AmpC detergent: 0%; Sm TGR block: 2%; Pf growth 96h: -4%

What do the screens show for `c1ccc(-c2ccc(CN3C[C@@H]4C(c5ccccc5)C5(c6ccccc6)CC4(C5)[C@H]3c3ccccc3)cc2)cc1` (stereo partly drawn)?
SARS PLP yeast: 0%; AmpC no deterg: -32%; Pf growth 48h: -4%; AmpC detergent: -6%; Sm TGR block: 0%; Pf growth 96h: inconclusive

Assay outcomes deposited in PubChem by National Center for Advancing Translational Sciences (NCATS).
